# Among all 310,000 compounds or so, about 14,000 (4.5%) showed an effect of 50% or more. Effects have a minus sign here. The entries come from a sample that favours strong results as a whole.
# Target: human ether-à-go-go-related gene (hERG) potassium channel (human, UniProt Q12809)
# Experiment: primary screen, population patch clamp on CHO cells stably expressing hERG; higher = less effect of the substance
# 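Further: peak tail current of the secondary pulse compared with the same well before compound.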
# human ether-à-go-go-related gene (hERG) potassium channel, sequence (Q12809 whole entry, looked up): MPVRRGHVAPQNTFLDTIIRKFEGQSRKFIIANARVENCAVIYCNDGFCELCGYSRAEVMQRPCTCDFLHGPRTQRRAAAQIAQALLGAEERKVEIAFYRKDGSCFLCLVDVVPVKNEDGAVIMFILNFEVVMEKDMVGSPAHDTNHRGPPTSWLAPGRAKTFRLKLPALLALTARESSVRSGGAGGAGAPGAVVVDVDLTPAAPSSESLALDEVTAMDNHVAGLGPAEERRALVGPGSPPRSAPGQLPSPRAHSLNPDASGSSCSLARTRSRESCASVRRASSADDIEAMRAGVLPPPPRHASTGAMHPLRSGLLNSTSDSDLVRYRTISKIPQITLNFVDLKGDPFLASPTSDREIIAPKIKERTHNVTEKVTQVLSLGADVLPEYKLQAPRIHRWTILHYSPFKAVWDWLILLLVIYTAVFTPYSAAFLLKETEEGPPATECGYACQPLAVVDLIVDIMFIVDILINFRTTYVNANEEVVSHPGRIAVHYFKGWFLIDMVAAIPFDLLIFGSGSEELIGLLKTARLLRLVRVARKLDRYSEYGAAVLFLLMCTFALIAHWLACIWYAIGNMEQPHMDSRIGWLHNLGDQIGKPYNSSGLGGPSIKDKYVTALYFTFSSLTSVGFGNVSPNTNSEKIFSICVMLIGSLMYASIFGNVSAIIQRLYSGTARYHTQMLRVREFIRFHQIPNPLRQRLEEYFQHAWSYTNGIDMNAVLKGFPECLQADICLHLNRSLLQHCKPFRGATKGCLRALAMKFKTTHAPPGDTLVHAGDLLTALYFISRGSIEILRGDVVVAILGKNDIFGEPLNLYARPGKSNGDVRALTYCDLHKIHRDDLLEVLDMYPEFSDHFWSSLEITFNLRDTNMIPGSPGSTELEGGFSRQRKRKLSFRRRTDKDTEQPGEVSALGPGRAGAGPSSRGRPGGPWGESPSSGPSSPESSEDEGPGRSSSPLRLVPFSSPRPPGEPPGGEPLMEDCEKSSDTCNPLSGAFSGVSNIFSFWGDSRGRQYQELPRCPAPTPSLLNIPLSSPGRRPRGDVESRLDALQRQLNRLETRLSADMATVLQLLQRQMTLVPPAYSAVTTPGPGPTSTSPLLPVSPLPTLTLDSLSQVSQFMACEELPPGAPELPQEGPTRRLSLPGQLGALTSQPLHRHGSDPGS
row,SMILES,"hERG current change (%, negative = inhibition) at 10uM [%]"
1,O=C(Cn1cncn1)N/N=C/c1cccc(Cl)c1,16.3
2,CCCn1c(C(C)NC(=O)c2ccccc2)n[nH]c1=S (centres unmarked),12.7
3,O=C(NCCCN1CCOCC1)C(=O)NCc1ccco1,-1.68
4,O=C(OCC(=O)N1CCCC1=O)c1nc(Cl)ccc1Cl,5.78
5,Cc1oc(-c2ccccc2Cl)nc1CN1CCCN(C(=O)c2ccco2)CC1,-65.4
6,Cl.OC(COc1ccc(Cl)cc1)CN1C2=NCCCN2c2ccccc21 (centres unmarked),-76.3
7,COc1ccccc1OCC(=O)Nc1cc(S(=O)(=O)N2CCCCC2)ccc1N1CCCCC1,2.21
8,CCc1nnc(NS(=O)(=O)c2ccc(N=Cc3c(C)[nH]n(-c4ccc(Cl)cc4)c3=O)cc2)s1,17.7
9,Cc1cc(Cl)ccc1NC(=O)CN1C(=O)NC2(CCCc3ccccc32)C1=O (centres unmarked),-1.38
10,O=C(COC(=O)CCCN1C(=O)c2ccccc2C1=O)Nc1ncc(Cl)cc1Cl,-9.74
11,Cc1ccc(C(=O)N2CCC(C)CC2)cc1S(=O)(=O)N1CCCCC1,-10.2
12,CN(CC(=O)Nc1cccc(F)c1)C(=O)CCNC(=O)c1ccco1,16.7
13,Cc1nc2ccccc2c(=O)n1-c1cccc(O)c1,14.1
14,CC(=O)C1=C(O)C(=O)N(Cc2cccnc2)C1c1ccc(C(C)C)cc1 (centres unmarked),17.1
15,CC(c1ccccc1)N1CC(C(=O)N2CCN(c3ccc(F)cc3)CC2)CC1=O (centres unmarked),-65.3
16,COc1ccc(NC(=O)c2ccc(COc3ccccc3)o2)c(OC)c1,-7.06
17,CC(Sc1nc(-c2ccccc2)cc(C(F)(F)F)n1)C(=O)N1CCCCC1 (centres unmarked),-17.9
18,C=CCN1C(=O)/C(=C/c2ccc(Br)s2)C(=O)NC1=S,6.73
19,Cc1cc(Br)ccc1SCC(=O)OCC(=O)N1CCN(C(=O)c2ccco2)CC1,-66.8
20,CC(=O)Nc1ccccc1NC(=O)c1ccc(C)cc1C,23.7
21,NC(=O)c1ccccc1NC(=O)Nc1ccccc1Cl,11.8
22,Oc1ccc(C(c2nnnn2CCc2ccccc2)N2CCN(c3nc4ccccc4s3)CC2)cc1 (centres unmarked),9.25
23,COCCNC(=O)Cn1cc2c(n1)CCC(C)C2 (centres unmarked),21.2
24,O=C(CN1CCCCCC1)Nc1ccc(F)c(F)c1.O=C(O)C(=O)O,-22.4

row,SMILES,"hERG current change (%, negative = inhibition) at 10uM [%]"
1,OCCCNc1ncnc2oc(-c3ccccc3)c(-c3ccccc3)c12,-13.2
2,Cc1cc(C)c(N=Cc2c(O)[nH]c(=O)[nH]c2=O)c(C)c1,11.6
3,COc1ccc(CNC(=O)CN(C)Cc2ccc(C(C)(C)C)cc2)cc1.O=C(O)C(=O)O,-4.44
4,Cc1c(C)c2ccc(OCC(=O)N3CCN(c4ccc(F)cc4)CC3)c(C)c2oc1=O,2.26
5,NS(=O)(=O)c1ccc(CCNC(=O)CCCCCn2c(=S)[nH]c3ccc(Br)cc3c2=O)cc1,9.32
6,CC(C)NCCCCOc1ccc(Br)cc1Cl.O=C(O)C(=O)O,-64.6
7,COc1ccccc1/C=C/CN1CCCC(CCC(=O)NCc2ccc(F)c(F)c2)C1 (centres unmarked),-70
8,Cc1nc2c3cc(F)ccc3n(Cc3ccc(F)cc3)c2s1,13.8
9,COc1ccc(CCN(C)CCCC(C#N)(c2cc(OC)c(OC)c(OC)c2)C(C)C)cc1OC.Cl (centres unmarked),-64.1
10,S=c1[nH]ncn1/N=C/c1ccc(N2CCOCC2)cc1,14.9
11,O=c1[nH]c(/C=C/c2ccccc2)c([N+](=O)[O-])c(=O)[nH]1,5.45
12,CC(C)(C)OC(=O)N1CCC(c2c(C(=O)NCC3CCN(C4CCCC4)C3)cnn2-c2ccccc2)CC1 (centres unmarked),-35.8
13,CCCCN(CC)CCNC(=O)Cn1cnc2sc(C)c(S(=O)(=O)N3CCC(C)CC3)c2c1=O,-19.1
14,CCOC(=O)c1c(CN2CCN(Cc3ccccc3)CC2)n(C)c2cc(Br)c(OC)cc12,7.08
15,CCc1ccc(CN(C)C(=O)c2cc(COc3ccc(-n4cncn4)cc3)on2)cc1,-42.5
16,COCCn1c(=N)c(C(=O)NCc2ccco2)cc2c(=O)n3cc(C)ccc3nc21,-82.1
17,COc1ccc(C(=O)C2CCCN(Cc3c(O)cccc3OC)C2)cc1OC (centres unmarked),-63.1
18,CCOCCCNCc1ccc(OCc2ccccc2C)c(OC)c1.Cl,-24.4
19,Cc1ccc(NCc2nnc(SCC(=O)N(Cc3ccccc3)C(C)(C)C)o2)c(C)c1,-9.53
20,Cc1ccc(NC(=O)C(=O)NCCN2CCN(C(=S)Nc3ccccc3)CC2)cc1,-19.1
21,COc1ccccc1N1CCN(C2CCCN(Cc3c(F)cccc3F)C2)CC1 (centres unmarked),-16.3
22,Cc1cc(Cl)ccc1OCC(=O)NNC(=O)C1CSC2(C)CCC(=O)N12 (centres unmarked),-18.5
23,Cc1csc(NC(=O)Cc2ccccc2[N+](=O)[O-])n1,8.85

# Source: PMC4336329 (PLoS ONE, 2015)
